Results on 38 compounds are retold here after PubChem BioAssay (NCATS).

Inconclusive results are not listed. Calls of active or inactive are those of the source. Unless noted, calls follow the shape of the dose curve; as a rule, active = well fitted curve in the direction sought with a large enough effect; inconclusive = small, poorly fitted or top-dose-only effect, or another doubt; inactive = no such curve, though single readings can be large; an effect the other way counts as inactive or inconclusive.

Test [1] can be described thus: qHTS assay for measurement of the activity of small molecule inhibitors on Zika virus induced Caspase-3 activity in human iPSC derived neural progenitor cells (hNPCs) (AID 1224857). Also: % of control where 0% means no effect; nearly all actives have a fitted effect of over 65% in size. In outline: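 Quantitative HTS format: human iPSC neural progenitors, 1 h compound pretreatment, ZIKV 2 FFU/cell for 6 h at 37 C. Percent inhibition derived from luminescent caspase-3/7 signal between uninfected and infected controls.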
(In general: Quantitative high-throughput screening tests each substance at several concentrations.)

Test [2] in a line: qHTS assay for measurement of the activity of small molecule inhibitors on Zika virus induced Caspase-3 activity in human astrocytoma cells (AID 1224859).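 Also: plate controls were ZIKV-infected untreated cells for no effect and uninfected cells for full effect.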 In outline:
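Readout is luminescence from Caspase-Glo 3/7 added after a 6 h ZIKV infection (2 FFU/cell) of compound-pretreated (1 h) SNB-19 cells; data expressed as % inhibition versus uninfected and infected wells.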

Test [3] in a line: P-glycoprotein substrates identified in KB-8-5-11 adenocarcinoma cell line, qHTS therapeutic library screen (AID 1346987). Also: nearly all actives have a fitted effect of over 65% in size. A digest of the protocol:
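Compounds are pinned in dose-response onto KB-8-5-11 cells (500 cells/well, colchicine-free medium) and left 72 h at 37 degree C. CellTiter-Glo luminescence then yields AC50 values.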

A short description of test [4]: NS1 protein of Zika virus - qHTS assay to identify small molecule inhibitors in human HEK 293 cells (AID 1347053).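 Also: plate controls were infected untreated cells for no effect and uninfected cells for full effect; nearly all actives have a fitted effect of over 55% in size.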 In outline:
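Readout was TR-FRET using paired anti-NS1 antibodies after 24 h infection of HEK 293 cells with ZIKV MR766 (MOI = 0.5). Compound preceded virus by 1 h; reduced signal reflects lower NS1 expression.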

Test [5] in a line: qHTS assay to identify small molecule inhibitors of chordoma cells - UCH-1 (AID 1259355). Also: % is scaled to controls: 0 for no effect and ±100 for the full control effect; nearly all actives have a fitted effect of over 55% in size. In outline:
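800 cells/well, overnight attach; compounds pinned at 15 concs, then auranofin/camptothecin/doxorubicin/rubitecan/topotecan combo added; 48hr 37 C, 5% CO2; CellTiter-Glo, 30min RT, luminescence.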

The target of test [6] is Atrial natriuretic peptide receptor 1 (Homo sapiens) (UniProt P16066). The test is described as follows: Natriuretic polypeptide receptor (hNpr1) antagonism - Pilot screen (AID 1347049; calls by dose curve;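 also: HEK293 cells with hNpr1 and GloSensor cGMP luciferase stimulated by 0.1 nM hNppA; agonist-evoked cGMP luminescence read 20 min after hNppA addition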; also: potency is read from the fitted curve at half-maximal effect). In outline: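 Receptor antagonism read as cGMP-dependent luminescence in hNpr1/pGS-40F HEK293 cells: pre-read after 30 min compound exposure, post-read 20 min after hNppA agonist at 0.1 nM final, all at room temperature, protected from light; A-71915 titration as control.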

Test [7] can be described thus: Natriuretic polypeptide receptor (hNpr1) antagonism - Pilot counterscreen GloSensor control cell line (AID 1347045; calls by dose curve; also: potency is read from the fitted curve at half-maximal effect). A digest of the protocol: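 Control counterscreen: luciferase cGMP-biosensor HEK293 cells (no Npr1) received compound for 30 min at room temperature after GloSensor substrate loading. Luminescence was measured before and 20 min after soluble guanylyl cyclase activation by 50 uM nitroprusside.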
For orientation: The purpose of a counterscreen is to sort out artefacts and off-target activity.

In test [8] the target is Atrial natriuretic peptide receptor 2 (Homo sapiens) (UniProt P20594). The test is described as follows: Natriuretic polypeptide receptor (hNpr2) antagonism - Pilot subtype selectivity assay (AID 1347050; calls by dose curve; also: potency is read from the fitted curve at half-maximal effect). A digest of the protocol:
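Antagonist mode: compounds (LOPAC1280, seven 1:5 dilutions) added 30 min before 1 nM hNppC stimulation of hNpr2-HEK293 cGMP-sensor cells; luminescence read before and 20 min after agonist at ambient temperature.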

Test [9] is described as follows: P-glycoprotein substrates identified in KB-3-1 adenocarcinoma cell line, qHTS therapeutic library screen (AID 1346986). Also: nearly all actives have a fitted effect of over 60% in size. A digest of the protocol: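 Viability read by CellTiter-Glo after 72 h compound exposure in dose-response of KB-3-1 and KB-8-5-11 (P-gp-high) cells. Hits needed AC50 < 10 uM, >50% maximum response and curve class -1.1 to -2.4. Cherry-picks retested ± tariquidar, including pcDNA/MDR-19 HEK-293 pair.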

A short description of test [10]: High-throughput drug toxicity screening in the BPDCN cell line Cal-1 (AID 1224825; call rule not given here). Conditions: Cal-1 BPDCN cell viability, qHTS; at 45.8 µM (top of the series). In outline:
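Percent activity derived from CellTiter-Glo luminescence, scaling DMSO to 100% and 9.2 uM final bortezomib to 0%. BPDCN Cal-1 cells (500/well, RPMI plus 10% FBS) incubated with compounds 48 hours at 37C before reading.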

A short description of test [11]: qHTS Screen of the MIPE 4.0 Collection Against Ewings Sarcoma (EW8) (AID 1259255). Also: potency is read from the fitted curve at half-maximal effect; nearly all actives have a fitted effect of over 35% in size. A digest of the protocol: (§1)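 Cells plated in serum-containing RPMI (5% FBS) and treated with compound dilutions for 48 h. Readout luminescent viability; normalization relied on vehicle (no inhibition) and media-only columns (full inhibition).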
The nature of test [12]: qHTS Screen of the MIPE 4.0 Collection Against Ewings Sarcoma (TC32) (AID 1259256). Also: potency is read from the fitted curve at half-maximal effect; nearly all actives have a fitted effect of over 45% in size. A digest of the protocol:
as §1

Test [13] can be described thus: qHTS Screen of the MIPE 4.0 Collection Against Ewings Sarcoma (TC71) (AID 1259253). Also: potency is read from the fitted curve at half-maximal effect; nearly all actives have a fitted effect of over 40% in size. A digest of the protocol: as §1

Sequence of Atrial natriuretic peptide receptor 2 (Homo sapiens) (P20594 whole entry, looked up): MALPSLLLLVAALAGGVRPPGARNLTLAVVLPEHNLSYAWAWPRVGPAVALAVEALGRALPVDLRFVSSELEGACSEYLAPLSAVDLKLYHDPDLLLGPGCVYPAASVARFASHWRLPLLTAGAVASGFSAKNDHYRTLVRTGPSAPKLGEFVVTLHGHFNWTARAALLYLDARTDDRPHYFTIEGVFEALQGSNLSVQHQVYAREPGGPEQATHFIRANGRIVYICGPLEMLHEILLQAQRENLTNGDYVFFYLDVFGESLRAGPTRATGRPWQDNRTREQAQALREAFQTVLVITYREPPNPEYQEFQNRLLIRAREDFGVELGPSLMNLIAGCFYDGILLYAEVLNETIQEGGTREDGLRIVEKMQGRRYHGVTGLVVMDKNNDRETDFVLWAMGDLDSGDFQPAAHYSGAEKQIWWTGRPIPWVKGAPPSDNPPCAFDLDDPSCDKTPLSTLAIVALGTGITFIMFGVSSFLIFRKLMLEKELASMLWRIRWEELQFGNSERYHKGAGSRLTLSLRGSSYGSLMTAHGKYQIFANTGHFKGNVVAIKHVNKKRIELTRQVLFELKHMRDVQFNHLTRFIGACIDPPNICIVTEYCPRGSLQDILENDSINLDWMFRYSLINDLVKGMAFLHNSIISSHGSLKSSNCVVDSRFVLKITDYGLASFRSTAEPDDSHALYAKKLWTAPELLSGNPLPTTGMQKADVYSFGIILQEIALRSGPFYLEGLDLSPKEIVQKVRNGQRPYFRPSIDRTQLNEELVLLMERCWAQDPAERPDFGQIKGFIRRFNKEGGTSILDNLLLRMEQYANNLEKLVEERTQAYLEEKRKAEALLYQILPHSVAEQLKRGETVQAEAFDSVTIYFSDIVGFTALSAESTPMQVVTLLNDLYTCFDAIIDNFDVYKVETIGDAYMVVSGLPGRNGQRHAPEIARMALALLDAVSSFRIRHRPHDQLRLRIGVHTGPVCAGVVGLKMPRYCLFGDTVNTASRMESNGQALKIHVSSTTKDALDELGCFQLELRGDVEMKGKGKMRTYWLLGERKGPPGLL
Sequence of Atrial natriuretic peptide receptor 1 (Homo sapiens) (P16066 whole entry, looked up): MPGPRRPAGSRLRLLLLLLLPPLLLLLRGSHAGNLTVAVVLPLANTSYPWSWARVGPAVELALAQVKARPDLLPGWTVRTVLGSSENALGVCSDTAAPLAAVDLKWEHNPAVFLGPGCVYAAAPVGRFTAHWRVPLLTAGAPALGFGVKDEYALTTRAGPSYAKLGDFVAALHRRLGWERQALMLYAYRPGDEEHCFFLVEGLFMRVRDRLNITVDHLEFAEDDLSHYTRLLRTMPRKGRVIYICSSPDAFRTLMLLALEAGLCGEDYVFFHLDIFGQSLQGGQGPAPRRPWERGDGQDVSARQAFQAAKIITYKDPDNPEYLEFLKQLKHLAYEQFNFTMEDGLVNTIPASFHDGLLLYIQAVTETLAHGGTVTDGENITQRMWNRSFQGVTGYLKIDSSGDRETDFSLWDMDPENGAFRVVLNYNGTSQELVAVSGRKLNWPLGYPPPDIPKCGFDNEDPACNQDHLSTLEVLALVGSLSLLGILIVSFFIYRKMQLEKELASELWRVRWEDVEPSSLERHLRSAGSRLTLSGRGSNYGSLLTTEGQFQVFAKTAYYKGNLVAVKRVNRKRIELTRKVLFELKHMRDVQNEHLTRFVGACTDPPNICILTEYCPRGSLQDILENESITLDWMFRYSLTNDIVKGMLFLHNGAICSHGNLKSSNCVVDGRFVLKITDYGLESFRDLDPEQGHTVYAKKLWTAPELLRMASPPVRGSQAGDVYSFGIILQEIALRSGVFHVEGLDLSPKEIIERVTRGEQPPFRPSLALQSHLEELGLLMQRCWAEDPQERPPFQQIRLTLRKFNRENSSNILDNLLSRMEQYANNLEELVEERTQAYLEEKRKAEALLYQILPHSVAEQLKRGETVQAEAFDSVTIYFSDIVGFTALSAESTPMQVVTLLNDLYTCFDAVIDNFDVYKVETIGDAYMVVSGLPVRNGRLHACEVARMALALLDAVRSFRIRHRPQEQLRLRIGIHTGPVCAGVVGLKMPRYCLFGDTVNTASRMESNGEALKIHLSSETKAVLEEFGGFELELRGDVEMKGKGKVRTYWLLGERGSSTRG

As to `CS(=O)(=O)c1ccc(C(=O)C2C(=O)CCCC2=O)c([N+](=O)[O-])c1`, the Potency result in test [1], in test [2], in [3] and in [4] was “inactive” each time.
`CCO/N=C(\CC)C1=C(O)CC(c2c(C)cc(C)cc2C)CC1=O` (stereo not given): the Potency result in test [1], in [2], in test [3] and in test [4] was “inactive” throughout.
As to `Clc1ccc(C(c2ccc(Cl)cc2)n2cc[n+](CC(OCc3ccc(Cl)cc3Cl)c3ccc(Cl)cc3Cl)c2)cc1` (stereo not given), the Potency result in [1] was “inactive”.
For the compound `Cc1cc(O)ccc1Cl`, the Potency result in [1], in test [2], in test [5], in test [3] and in test [4] was “inactive” in each case.
Consider `CC[C@@H]1C(=O)OC[C@@H]1Cc1cncn1C`, for which the Potency entry in test [1] is “inactive”.
As to `c1ccc(C2(c3ccccc3)CC2C2=NCCN2)cc1` (stereo not given), the Potency result in [1], in test [2], in test [5], in test [3], in test [6] and in test [4] was “inactive” throughout.
Take `NC(=O)CN1CC(O)CC1=O` (stereo not given): the Potency entry in test [1], in test [2], in test [5], in test [3], in test [7] and in test [8] was “inactive” throughout. Further, the Potency entry in test [4] was “inactive”.
As for `O=S(=O)(O)C(F)(F)C(F)(F)C(F)(F)C(F)(F)C(F)(F)C(F)(F)C(F)(F)C(F)(F)F`, the Potency result in test [1], in [2], in [3] and in test [4] was “inactive” throughout.
Consider `C[N+]1(C)C2CC(OC(=O)[C@H](CO)c3ccccc3)CC1C1OC12` (stereo not given in full), for which the Potency result in test [1] was “inactive”.
As to `CN[C@@H]1C[C@@H](c2ccc(Cl)c(Cl)c2)c2ccccc21`, the Potency entry in test [1], in test [2] and in [5] was “inactive” in each case. The Potency in test [7] is 26.1 µM (active); in [6], 0.757 µM (active); in test [8], 18.5 µM (active).
`CCC1(CCC(C)C)C(=O)NC(=O)NC1=O`: the Potency entry in test [1], in test [2], in test [3] and in test [4] was “inactive” each time.
Turning to `Nc1ccc(Cl)cc1`, the Potency result in test [1], in test [2], in test [3] and in [4] was “inactive” in each case.
Regarding `O=C(O)COc1ccccc1`, the Potency entry in test [1], in test [2], in test [5], in [3] and in [4] was “inactive” each time.
Take `CC(C)[C@H]1CN[C@H](C(=O)O)[C@H]1CC(=O)O`: the Potency entry in test [1] is “inactive”.
Take `CC[N+]1(CCOC(=O)C(O)(c2ccccc2)c2ccccc2)CCCCC1`: the Potency result in test [1], in test [2], in [5], in test [3] and in test [4] was “inactive” each time.
For `O=C(O)C(Cl)Cl`, the Potency result in test [1], in [2], in [5], in test [9], in test [3] and in test [4] was “inactive” throughout.
For the compound `Nc1c(Cl)c(Cl)c(Cl)c(Cl)c1Cl`, the Potency entry in test [1], in test [2], in [3] and in [4] was “inactive” each time.
On to `C/C=C(/C)C(=O)O[C@H]1C(C)=C2[C@H]([C@@H]1OC(=O)CCCCCCC)[C@@](C)(OC(C)=O)C[C@H](OC(=O)CCC)[C@@]1(O)[C@H]2OC(=O)[C@@]1(C)O`, for which the Potency result in [1] and in test [2] was “inactive” each time.
Regarding `C[C@]12N[C@H](Cc3ccccc31)c1ccccc12`, the Potency entry in test [1], in [2], in [5], in test [7], in test [6] and in test [8] was “inactive” each time. In addition, in test [4], the Potency result was “inactive”.
With `Cc1ccc(Cl)c(O)c1`, the Potency entry in test [1], in test [2], in [5], in [3] and in [4] was “inactive” in each case.
With `CC(C)NC(C)Cc1ccc(I)cc1` (stereo not given), the Potency result in test [1], in test [2], in test [5], in [7], in test [8] and in [4] was “inactive” each time.
Consider `CC(C)(C)C(O)C(Oc1ccc(Cl)cc1)n1cncn1` (stereo not given), for which the Potency result in test [1] and in test [2] was “inactive” in each case.
With `CCCCc1ccc(C(=O)O)nc1`, the Potency result in test [1], in [2], in [5], in [7], in [6] and in test [8] was “inactive” throughout. The Potency entry in test [4] is “inactive”.
As for `O=[N+]([O-])c1ccc([As](=O)(O)O)cc1`, the Potency entry in [1], in test [2], in test [5], in test [3] and in test [4] was “inactive” each time.
Turning to `S=C(NC1CCCCC1)N1CCC(c2cnc[nH]2)CC1`, the Potency result in test [1], in test [2], in test [3], in [6], in test [8] and in [4] was “inactive” each time.
Compound `O=S(=O)(CC1CS1)c1ccc(Oc2ccccc2)cc1` (stereo not given) registered a viability (% of control) in test [10] of 3.02%. In addition, the Potency entry in [2] and in [4] was “inactive” throughout. The Potency in test [11] is 20.9 µM (active); in test [12] it was 16.6 µM (active).
For `CCCN1CCC[C@H](c2cccc(O)c2)C1`, the Potency result in [1], in test [2], in test [5], in test [3], in test [7] and in test [6] was “inactive” throughout. Further, the Potency result in test [8] and in test [4] was “inactive” in each case.
Turning to `COC(=O)c1cncn1C(C)c1ccccc1` (stereo not given), the Potency entry in [1], in [2], in test [5], in [3] and in test [4] was “inactive” each time.
With `CCCN(CCC)c1c([N+](=O)[O-])cc(S(N)(=O)=O)cc1[N+](=O)[O-]`, the Potency entry in test [1] and in test [2] was “inactive” throughout.
In [10], `CN1[C@H]2CC(O)C[C@H]1[C@H]1O[C@H]12` (stereo not given in full) gave a viability (% of control) of 52.9%. Further, in test [1], the Potency entry was “inactive”. Also, the values for the Potency in test [13], in test [11] and in [12] were 26.4 µM (active), 23.5 µM (active) and 23.5 µM (active), respectively.
For `CCCCCCCCc1ccc(O)cc1`, the Potency result in [1], in test [2], in test [3] and in [4] was “inactive” each time.
Turning to `NCCc1c[nH]c2ccc(O)cc12`, the Potency entry in [1], in [2], in test [7], in [6], in test [8] and in [4] was “inactive” throughout.
`C[C@]12CCC3C(CC[C@H]4C[C@H](O)CC[C@]34C)C1CC[C@@H]2C(=O)CO` (stereo not given in full): the Potency entry in test [1], in test [2], in test [7], in [6], in [8] and in test [4] was “inactive” each time.
On to `CCCN(CCC)[C@@H]1CCc2ccc(O)cc2C1`, for which the Potency result in test [1], in test [2], in test [7], in test [6], in [8] and in test [4] was “inactive” throughout.
Turning to `CNCCc1ccc(O)c(O)c1`, the Potency result in test [1], in test [2], in test [7], in [6], in [8] and in [4] was “inactive” each time.
As to `COCCOCCO`, the Potency entry in test [1], in test [2], in test [3] and in test [4] was “inactive” each time.
As for `Nc1ccc(Sc2ccc(N)cc2)cc1`, the Potency result in test [1], in [2], in test [3] and in test [4] was “inactive” in each case.
`Clc1cnc(Oc2ccc(Oc3ncc(Cl)cc3Cl)cc2)c(Cl)c1`: the Potency entry in test [1], in test [2], in test [7], in test [6], in test [8] and in test [4] was “inactive” throughout.
